Results on one sequence are retold here after PMC7862700, “An all-to-all approach to the identification of sequence-specific readers for epigenetic DNA modifications on cytosine”.

Common to all, as to experiment: DAPPL (digital affinity profiling via proximity ligation, sequencing); 10 mM Tris-HCl pH 7.5, 50 mM NaCl, 1 mM DTT, 4% glycerol, room temperature, 30 min; GST-TFs on glutathione beads, 16-mer random dsDNA library, 0.1% formaldehyde crosslink after washing; high values mean tight binding
One assay addresses T1, FLI1 (Homo sapiens, UniProt Q01543 1-452).
T1 sequence: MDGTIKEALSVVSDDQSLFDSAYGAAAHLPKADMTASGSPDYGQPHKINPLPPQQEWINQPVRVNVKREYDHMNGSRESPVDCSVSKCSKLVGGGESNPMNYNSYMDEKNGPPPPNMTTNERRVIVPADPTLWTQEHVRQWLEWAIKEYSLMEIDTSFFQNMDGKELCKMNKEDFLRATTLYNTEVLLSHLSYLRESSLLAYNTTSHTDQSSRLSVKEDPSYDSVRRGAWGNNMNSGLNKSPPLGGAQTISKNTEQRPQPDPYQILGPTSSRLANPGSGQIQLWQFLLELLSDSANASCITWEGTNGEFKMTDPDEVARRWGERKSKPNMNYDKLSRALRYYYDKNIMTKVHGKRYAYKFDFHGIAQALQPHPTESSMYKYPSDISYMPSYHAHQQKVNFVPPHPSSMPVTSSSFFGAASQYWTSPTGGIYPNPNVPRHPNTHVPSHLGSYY
The settings on record: protein: recombinant; tags: N-terminal GST; dsDNA, one strand shown. In outline:
(§1)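 The binding signal reported is, for every hexamer, its read frequency for a factor over its read frequency for the tag-only sample. Reads came from pools of yeast-expressed, GST-fused human transcription factors on glutathione beads, barcoded with DNA and mixed with that sample, which were incubated with 200 nmole of a random double-stranded 16-mer DNA library in Tris/NaCl/DTT/glycerol buffer at room temperature for 30 min. After washing, the pools were crosslinked with 0.1% formaldehyde, proximity-ligated with BsaI/T4 ligase for 1 h at 37 °C, PCR-amplified and sequenced on an Illumina NextSeq500.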

Another assay deals with T2, ELK1 (Homo sapiens, UniProt P19419 1-428).
T2 sequence: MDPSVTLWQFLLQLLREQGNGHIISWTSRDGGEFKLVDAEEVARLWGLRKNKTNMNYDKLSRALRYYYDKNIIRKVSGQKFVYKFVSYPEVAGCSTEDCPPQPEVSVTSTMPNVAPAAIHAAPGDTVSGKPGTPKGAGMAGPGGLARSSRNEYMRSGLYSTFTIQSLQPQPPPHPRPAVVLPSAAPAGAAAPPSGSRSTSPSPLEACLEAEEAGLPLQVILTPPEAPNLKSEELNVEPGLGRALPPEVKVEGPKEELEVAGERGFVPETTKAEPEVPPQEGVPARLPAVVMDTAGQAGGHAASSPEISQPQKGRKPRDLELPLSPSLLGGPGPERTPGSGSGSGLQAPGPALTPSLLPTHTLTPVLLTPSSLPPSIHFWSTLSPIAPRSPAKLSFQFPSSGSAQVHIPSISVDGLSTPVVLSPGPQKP
The settings on record: protein: recombinant; tags: N-terminal GST; dsDNA, one strand shown. In outline: as §1

The target in a further assay is T3, GABPA (Homo sapiens, UniProt Q06546 1-454).
T3 sequence: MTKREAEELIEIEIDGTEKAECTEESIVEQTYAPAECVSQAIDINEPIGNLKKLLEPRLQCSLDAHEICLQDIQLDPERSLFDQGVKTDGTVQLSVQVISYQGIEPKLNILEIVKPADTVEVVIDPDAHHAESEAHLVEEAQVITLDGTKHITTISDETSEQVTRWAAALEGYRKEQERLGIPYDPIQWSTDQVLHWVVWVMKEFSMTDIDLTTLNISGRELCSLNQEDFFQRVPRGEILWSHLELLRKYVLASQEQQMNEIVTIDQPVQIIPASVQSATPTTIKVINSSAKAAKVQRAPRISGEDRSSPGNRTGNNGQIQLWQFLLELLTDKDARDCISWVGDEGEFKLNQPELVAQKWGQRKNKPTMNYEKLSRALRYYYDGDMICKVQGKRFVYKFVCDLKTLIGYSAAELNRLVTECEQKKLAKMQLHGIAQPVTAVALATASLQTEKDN
The settings on record: protein: recombinant; tags: N-terminal GST; dsDNA, one strand shown. Put shortly:
as §1

In another assay the target is T4, ERG (Homo sapiens, UniProt P11308 1-479).
T4 sequence: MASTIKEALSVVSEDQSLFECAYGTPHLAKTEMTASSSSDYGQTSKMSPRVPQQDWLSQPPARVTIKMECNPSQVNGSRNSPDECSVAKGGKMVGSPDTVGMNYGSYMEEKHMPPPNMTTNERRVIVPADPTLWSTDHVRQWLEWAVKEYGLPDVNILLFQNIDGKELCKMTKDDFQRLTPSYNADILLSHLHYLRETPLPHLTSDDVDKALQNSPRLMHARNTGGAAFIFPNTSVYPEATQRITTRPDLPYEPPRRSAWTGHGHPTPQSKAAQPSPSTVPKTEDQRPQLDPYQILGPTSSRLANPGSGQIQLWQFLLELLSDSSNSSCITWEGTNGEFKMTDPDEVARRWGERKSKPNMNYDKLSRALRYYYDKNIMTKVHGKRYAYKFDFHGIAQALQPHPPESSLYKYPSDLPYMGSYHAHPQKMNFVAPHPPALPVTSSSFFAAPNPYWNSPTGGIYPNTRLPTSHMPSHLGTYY
The settings on record: protein: recombinant; tags: N-terminal GST; dsDNA, one strand shown. Put shortly:
as §1

For the next assay, the target named is ELF1 (Homo sapiens, UniProt P32519 1-619). The following applies: protein: recombinant; tags: N-terminal GST; dsDNA, one strand shown. Put shortly: as §1
A further assay deals with T5, EHF (Homo sapiens, UniProt Q9NZC4 1-300).
T5 sequence: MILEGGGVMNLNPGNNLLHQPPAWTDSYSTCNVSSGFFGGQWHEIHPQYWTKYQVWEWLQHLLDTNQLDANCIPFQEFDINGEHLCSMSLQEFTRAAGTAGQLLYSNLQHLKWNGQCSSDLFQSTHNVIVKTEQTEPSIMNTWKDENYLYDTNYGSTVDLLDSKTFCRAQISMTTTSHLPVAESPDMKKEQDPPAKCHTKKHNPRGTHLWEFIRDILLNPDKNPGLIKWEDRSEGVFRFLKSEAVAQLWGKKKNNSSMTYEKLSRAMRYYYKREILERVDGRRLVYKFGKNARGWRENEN
The following applies: protein: recombinant; tags: N-terminal GST; dsDNA, one strand shown. Put shortly:
as §1

A further assay concerns the target SPI1 (Homo sapiens, UniProt P17947 1-270). The settings on record: protein: recombinant; tags: N-terminal GST; dsDNA, one strand shown. Put shortly:
as §1

The target of a further assay is SPIB (Homo sapiens, UniProt Q01892 1-262). The following applies: protein: recombinant; tags: N-terminal GST; dsDNA, one strand shown. In outline:
as §1

For the next assay, the target named is T6, ELK3 (Homo sapiens, UniProt P41970 1-407).
T6 sequence: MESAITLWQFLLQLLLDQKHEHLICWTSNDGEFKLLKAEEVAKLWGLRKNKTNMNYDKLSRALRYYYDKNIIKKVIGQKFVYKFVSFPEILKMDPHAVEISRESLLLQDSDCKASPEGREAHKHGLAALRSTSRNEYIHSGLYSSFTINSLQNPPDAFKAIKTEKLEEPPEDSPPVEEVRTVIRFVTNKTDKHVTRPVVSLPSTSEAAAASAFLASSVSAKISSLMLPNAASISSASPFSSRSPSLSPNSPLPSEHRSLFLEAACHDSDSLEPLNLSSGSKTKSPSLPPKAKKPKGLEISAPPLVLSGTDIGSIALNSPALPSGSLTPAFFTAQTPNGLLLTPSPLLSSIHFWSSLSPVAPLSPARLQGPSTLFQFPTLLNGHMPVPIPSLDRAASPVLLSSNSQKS
The following applies: protein: recombinant; tags: N-terminal GST; dsDNA, one strand shown. Put shortly: as §1

The target in a further assay is T7, FEV (Homo sapiens, UniProt Q99581 1-238).
T7 sequence: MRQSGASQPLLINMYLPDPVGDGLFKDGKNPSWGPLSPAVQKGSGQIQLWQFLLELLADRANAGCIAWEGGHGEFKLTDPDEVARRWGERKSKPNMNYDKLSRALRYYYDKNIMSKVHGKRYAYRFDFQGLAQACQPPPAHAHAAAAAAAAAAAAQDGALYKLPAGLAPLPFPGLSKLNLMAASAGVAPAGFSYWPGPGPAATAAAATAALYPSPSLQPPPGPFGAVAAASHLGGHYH
The settings on record: protein: recombinant; tags: N-terminal GST; dsDNA, one strand shown. In outline: as §1

The target of another assay is ETV5 (Homo sapiens, UniProt P41161 1-510). The settings on record: protein: recombinant; tags: N-terminal GST; dsDNA, one strand shown. In outline:
as §1

Another assay has as its target HSF1 (Homo sapiens, UniProt Q00613 1-529). The settings on record: protein: recombinant; tags: N-terminal GST; chain copies: 3; dsDNA, one strand shown. In outline:
as §1

In another assay the target is T8, SPIC (Homo sapiens, UniProt Q8N5J4 1-248).
T8 sequence: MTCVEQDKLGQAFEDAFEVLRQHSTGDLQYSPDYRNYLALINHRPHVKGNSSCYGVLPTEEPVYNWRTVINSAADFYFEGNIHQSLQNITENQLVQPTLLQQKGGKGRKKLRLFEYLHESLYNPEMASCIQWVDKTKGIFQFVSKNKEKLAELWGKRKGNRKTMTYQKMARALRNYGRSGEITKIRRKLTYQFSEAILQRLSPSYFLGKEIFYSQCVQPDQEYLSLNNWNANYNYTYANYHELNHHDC
The settings on record: protein: recombinant; tags: N-terminal GST; dsDNA, one strand shown. Put shortly:
as §1

Another assay concerns the target ELF4 (Homo sapiens, UniProt Q99607 1-663). The following applies: protein: recombinant; tags: N-terminal GST; dsDNA, one strand shown. Put shortly:
as §1

In another assay the target is T9, ELK4 (Homo sapiens, UniProt P28324-2 1-405).
T9 sequence: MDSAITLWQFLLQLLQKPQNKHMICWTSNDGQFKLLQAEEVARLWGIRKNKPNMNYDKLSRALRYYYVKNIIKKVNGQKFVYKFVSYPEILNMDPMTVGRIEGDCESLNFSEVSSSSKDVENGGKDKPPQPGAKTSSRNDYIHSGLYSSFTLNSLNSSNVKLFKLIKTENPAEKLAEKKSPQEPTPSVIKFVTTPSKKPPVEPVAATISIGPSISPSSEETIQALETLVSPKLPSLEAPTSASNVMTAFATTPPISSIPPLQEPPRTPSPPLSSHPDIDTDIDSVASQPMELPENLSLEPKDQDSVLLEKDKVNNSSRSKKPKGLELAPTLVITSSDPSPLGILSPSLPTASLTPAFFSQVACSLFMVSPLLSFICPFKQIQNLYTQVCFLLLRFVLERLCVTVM
The following applies: protein: recombinant; tags: N-terminal GST; dsDNA, one strand shown. In outline:
as §1

For another assay, the target named is T10, ETV2 (Homo sapiens, UniProt O00321 1-342).
T10 sequence: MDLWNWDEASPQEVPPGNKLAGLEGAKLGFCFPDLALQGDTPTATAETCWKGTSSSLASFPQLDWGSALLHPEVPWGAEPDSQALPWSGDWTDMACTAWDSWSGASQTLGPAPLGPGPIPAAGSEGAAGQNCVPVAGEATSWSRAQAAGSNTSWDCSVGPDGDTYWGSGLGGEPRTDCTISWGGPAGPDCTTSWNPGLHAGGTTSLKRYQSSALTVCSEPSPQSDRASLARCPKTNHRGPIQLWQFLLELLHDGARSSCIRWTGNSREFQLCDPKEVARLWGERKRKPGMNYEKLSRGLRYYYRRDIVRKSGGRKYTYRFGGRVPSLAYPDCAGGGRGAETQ
The following applies: protein: recombinant; tags: N-terminal GST; dsDNA, one strand shown. Put shortly:
as §1

Another assay addresses CRX (Homo sapiens, UniProt O43186 1-299). The following applies: protein: recombinant; tags: N-terminal GST; dsDNA, one strand shown. In outline: as §1
The next assay deals with ETV1 (Homo sapiens, UniProt P50549 1-477). The settings on record: protein: recombinant; tags: N-terminal GST; dsDNA, one strand shown. Put shortly: as §1
Chain of ETV1 (P50549 whole entry): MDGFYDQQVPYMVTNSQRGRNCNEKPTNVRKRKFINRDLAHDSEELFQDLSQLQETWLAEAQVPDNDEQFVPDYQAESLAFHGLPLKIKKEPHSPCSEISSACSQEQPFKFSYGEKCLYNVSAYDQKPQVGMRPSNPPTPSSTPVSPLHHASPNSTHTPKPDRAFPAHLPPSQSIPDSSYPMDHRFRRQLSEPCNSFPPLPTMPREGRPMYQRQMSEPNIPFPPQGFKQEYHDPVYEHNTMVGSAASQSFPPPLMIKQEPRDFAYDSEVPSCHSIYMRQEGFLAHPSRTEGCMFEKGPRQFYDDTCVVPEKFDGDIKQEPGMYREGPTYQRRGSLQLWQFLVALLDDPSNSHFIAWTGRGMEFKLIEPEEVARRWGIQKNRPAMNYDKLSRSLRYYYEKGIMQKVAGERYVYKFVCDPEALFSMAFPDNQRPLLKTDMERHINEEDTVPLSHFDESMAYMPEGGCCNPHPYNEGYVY

Chain of ELF4 (Q99607 whole entry): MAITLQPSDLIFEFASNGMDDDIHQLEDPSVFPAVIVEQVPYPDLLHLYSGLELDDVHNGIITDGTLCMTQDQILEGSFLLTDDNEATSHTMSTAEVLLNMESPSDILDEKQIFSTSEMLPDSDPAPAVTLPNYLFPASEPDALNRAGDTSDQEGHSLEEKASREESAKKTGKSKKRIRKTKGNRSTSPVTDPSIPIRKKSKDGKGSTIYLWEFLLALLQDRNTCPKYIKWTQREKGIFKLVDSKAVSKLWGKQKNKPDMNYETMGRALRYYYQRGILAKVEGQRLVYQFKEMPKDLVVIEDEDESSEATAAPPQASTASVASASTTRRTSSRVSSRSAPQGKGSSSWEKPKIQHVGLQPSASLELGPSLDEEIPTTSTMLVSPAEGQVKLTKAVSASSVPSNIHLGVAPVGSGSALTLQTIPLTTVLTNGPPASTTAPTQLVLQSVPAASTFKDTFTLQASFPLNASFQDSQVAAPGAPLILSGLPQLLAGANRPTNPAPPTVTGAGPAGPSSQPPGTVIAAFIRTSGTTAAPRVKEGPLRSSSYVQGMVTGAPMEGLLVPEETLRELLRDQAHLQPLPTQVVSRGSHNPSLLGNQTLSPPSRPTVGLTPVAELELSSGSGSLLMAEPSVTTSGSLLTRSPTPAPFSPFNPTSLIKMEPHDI
Chain of ETV5 (P41161 whole entry): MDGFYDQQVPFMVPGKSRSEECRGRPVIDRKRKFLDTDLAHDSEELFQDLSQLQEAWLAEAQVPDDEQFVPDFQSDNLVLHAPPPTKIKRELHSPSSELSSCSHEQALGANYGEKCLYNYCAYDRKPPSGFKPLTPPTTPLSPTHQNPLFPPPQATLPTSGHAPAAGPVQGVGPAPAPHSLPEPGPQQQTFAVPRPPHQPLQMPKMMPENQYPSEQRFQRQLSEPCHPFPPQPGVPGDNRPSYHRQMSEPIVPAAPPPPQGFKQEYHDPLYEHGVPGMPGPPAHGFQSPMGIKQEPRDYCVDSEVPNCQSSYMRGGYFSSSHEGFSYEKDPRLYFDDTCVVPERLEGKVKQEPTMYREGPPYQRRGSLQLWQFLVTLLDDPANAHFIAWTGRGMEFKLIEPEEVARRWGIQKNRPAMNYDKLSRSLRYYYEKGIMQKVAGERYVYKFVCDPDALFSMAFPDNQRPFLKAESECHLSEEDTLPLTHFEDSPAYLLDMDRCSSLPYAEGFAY
Chain of SPIB (Q01892 whole entry): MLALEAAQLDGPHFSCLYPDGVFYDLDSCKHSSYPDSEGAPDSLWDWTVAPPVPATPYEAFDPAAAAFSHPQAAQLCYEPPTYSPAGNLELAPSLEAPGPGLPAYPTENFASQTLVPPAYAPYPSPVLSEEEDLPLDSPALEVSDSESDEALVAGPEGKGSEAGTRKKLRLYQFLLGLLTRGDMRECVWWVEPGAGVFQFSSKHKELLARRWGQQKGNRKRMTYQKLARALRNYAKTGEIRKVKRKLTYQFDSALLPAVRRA
Chain of CRX (O43186 whole entry): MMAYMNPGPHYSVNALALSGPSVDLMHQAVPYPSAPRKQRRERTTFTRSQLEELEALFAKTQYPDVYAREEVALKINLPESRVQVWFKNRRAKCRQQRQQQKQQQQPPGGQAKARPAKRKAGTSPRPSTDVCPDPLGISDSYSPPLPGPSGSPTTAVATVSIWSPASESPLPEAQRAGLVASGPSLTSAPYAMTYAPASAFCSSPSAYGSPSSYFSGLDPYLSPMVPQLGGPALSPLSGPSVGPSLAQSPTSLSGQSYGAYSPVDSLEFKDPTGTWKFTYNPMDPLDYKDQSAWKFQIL
Chain of HSF1 (Q00613 whole entry): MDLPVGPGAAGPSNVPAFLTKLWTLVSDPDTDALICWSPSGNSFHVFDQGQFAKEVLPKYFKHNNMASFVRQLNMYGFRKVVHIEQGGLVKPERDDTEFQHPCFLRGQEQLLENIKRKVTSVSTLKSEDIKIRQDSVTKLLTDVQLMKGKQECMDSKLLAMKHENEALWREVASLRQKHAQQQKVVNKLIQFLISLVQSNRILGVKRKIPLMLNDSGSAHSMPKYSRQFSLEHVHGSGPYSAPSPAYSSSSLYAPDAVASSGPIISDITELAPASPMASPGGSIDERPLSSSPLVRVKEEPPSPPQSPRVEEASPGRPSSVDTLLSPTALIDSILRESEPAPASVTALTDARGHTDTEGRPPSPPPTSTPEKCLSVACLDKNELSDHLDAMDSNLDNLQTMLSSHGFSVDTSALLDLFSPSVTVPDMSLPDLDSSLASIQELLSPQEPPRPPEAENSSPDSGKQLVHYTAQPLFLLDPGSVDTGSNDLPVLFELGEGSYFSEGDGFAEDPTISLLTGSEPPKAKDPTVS
Chain of ELF1 (P32519 whole entry): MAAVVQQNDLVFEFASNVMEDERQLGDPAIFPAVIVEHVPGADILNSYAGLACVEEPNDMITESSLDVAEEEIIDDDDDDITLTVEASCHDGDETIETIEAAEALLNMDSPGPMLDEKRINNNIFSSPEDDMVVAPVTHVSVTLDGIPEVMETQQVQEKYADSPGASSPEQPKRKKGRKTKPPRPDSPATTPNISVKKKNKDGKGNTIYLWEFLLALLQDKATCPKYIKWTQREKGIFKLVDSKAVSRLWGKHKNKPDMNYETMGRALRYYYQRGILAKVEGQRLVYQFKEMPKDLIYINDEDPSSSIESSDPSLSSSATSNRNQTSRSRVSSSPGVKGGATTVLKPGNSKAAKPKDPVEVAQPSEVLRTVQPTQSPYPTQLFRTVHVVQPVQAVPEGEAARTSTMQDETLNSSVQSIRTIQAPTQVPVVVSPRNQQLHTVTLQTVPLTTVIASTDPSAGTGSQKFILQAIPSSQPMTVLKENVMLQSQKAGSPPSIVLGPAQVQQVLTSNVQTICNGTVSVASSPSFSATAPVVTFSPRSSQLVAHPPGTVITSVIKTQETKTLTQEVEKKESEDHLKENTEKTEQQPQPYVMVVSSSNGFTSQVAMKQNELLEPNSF

With TATCTG, the binding signal is 1.3 fold enrichment (6-mer frequency, TF over GST control) in the assay with FLI1; 1.12 fold enrichment (6-mer frequency, TF over GST control) in the assay with ELK1; 1.21 fold enrichment (6-mer frequency, TF over GST control) in the assay with GABPA; 1.25 fold enrichment (6-mer frequency, TF over GST control) with ERG; 1.26 fold enrichment (6-mer frequency, TF over GST control) with ELF1; 1.16 fold enrichment (6-mer frequency, TF over GST control) with EHF. For the same sequence, the binding signal with SPI1 is 1.21 fold enrichment (6-mer frequency, TF over GST control); with SPIB it was 1.16 fold enrichment (6-mer frequency, TF over GST control); with ELK3, 1.21 fold enrichment (6-mer frequency, TF over GST control); with FEV, 1.15 fold enrichment (6-mer frequency, TF over GST control); with ETV5 it was 1.15 fold enrichment (6-mer frequency, TF over GST control); with HSF1 it was 1.36 fold enrichment (6-mer frequency, TF over GST control). Moreover, the binding signal with SPIC is 1.17 fold enrichment (6-mer frequency, TF over GST control); with ELF4, 1.14 fold enrichment (6-mer frequency, TF over GST control); in the assay with ELK4, 1.25 fold enrichment (6-mer frequency, TF over GST control); with ETV2, 1.33 fold enrichment (6-mer frequency, TF over GST control); in the assay with CRX, 1.46 fold enrichment (6-mer frequency, TF over GST control); in the assay with ETV1, 1.2 fold enrichment (6-mer frequency, TF over GST control).
